The target of test [1] is Glucocorticoid receptor (Homo sapiens) (UniProt P04150). As to the kind of experiment: qHTS assay for small molecule agonists of glucocorticoid receptor signaling (AID 588532; active means well fitted curve in the direction sought with a large enough effect in the signal ratio, with a control signal flat; the % refers to the signal ratio;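 further: 100% = dexamethasone at 0.1 µM and 0% = DMSO only wells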). Particulars: HeLa MMTV-bla, beta-lactamase ratio, agonist, 18 h; activation: stronger effect = higher value, percent of dexamethasone control, DMSO zero. The method, boiled down:
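Quantitative HTS using CellSensor MMTV-bla HeLa cells in charcoal/dextran-treated serum; compounds tested up to 92 uM. After 18 h at 37 C, CCF4 dye reported reporter induction.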

Test [2] shares this target. As to the kind of experiment: qHTS assay for small molecule antagonists of glucocorticoid receptor signaling (AID 588533; active means well fitted inhibition curve with a large enough effect in the signal ratio, with a control signal flat, not every such curve was filed as active; the % refers to the signal ratio;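 further: cells stimulated with 2 nM dexamethasone as agonist; on the % scale 0 is the no-effect control and ±100 the full control effect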). The procedure, abridged:
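Antagonist-mode qHTS: compound titrations added to GRE-bla HeLa cells, then dexamethasone 2 nM final; 18 h, 37 C. CCF4 FRET fluorescence normalized to dexamethasone and DMSO; IC50 from Hill fit.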
For orientation: In qHTS, concentration-response curves come from the screen itself.

Test [3] addresses Peroxisome proliferator-activated receptor delta (Homo sapiens) (UniProt Q03181). Nature of the test: qHTS assay for small molecule agonists of peroxisome proliferator-activated receptor delta signaling (AID 588534).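 Further: 0% = DMSO basal wells and 100% = positive control agonist at 10 µM.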 The procedure, abridged:
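Agonist-mode beta-lactamase reporter readout (CCF4 dye, 2 h at RT) after 18 h at 37 °C exposure to a titration; Hill-equation fitting gave EC50 and maximal response.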

Test [4] concerns the target Peroxisome proliferator-activated receptor gamma (Homo sapiens) (UniProt P37231). As to the kind of experiment: qHTS assay for small molecule agonists of peroxisome proliferator-activated receptor gamma signaling (AID 588536; active means well fitted curve in the direction sought with a large enough effect in the signal ratio, with a control signal flat, not every such curve was filed as active; the % refers to the signal ratio;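 further: 0% = DMSO basal wells and 100% = rosiglitazone at 2 µM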). The procedure, abridged: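 This is an agonist-mode beta-lactamase reporter assay in HEK293 PPAR-gamma-UAS-bla cells with 1% charcoal/dextran FBS. Compound titrations ran 16 h at 37 C before CCF4 detection. EC50 and efficacy are Hill fits scaled to 2 uM rosiglitazone (100%) and DMSO basal.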

For test [5] the target is unchanged. Nature of the test: qHTS assay for small molecule antagonists of peroxisome proliferator-activated receptor gamma signaling (AID 588537; active means well fitted inhibition curve with a large enough effect in the signal ratio, with a control signal flat, not every such curve was filed as active; the % refers to the signal ratio;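 further: reporter cells co-stimulated with 50 nM rosiglitazone agonist during compound treatment; % of control where 0% means no effect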). The method, boiled down: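 Antagonist-mode β-lactamase reporter screen run as a titration series. HEK293 PPARγ-UAS-bla cells are stimulated with rosiglitazone (50 nM final) for 16 h, then CCF4 is read at 460/530 nm. Data are scaled between DMSO and rosiglitazone and fitted to the Hill equation.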

Test [6] has as its target Vitamin D3 receptor (Homo sapiens) (UniProt P11473). Nature of the test: qHTS assay for small molecule agonists of vitamin D receptor signaling (AID 588543).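 Further: 0% = DMSO basal and 100% = reference agonist control.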 The method, boiled down: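 Measured: β-lactamase reporter activity (CCF4, 405 nm excitation, 460/530 nm emission) in HEK293T VDR-UAS-bla cells after 16 h compound exposure at 37 °C. Normalization against 50 nM 1α,25-dihydroxyvitamin D3 and DMSO; Hill-fit EC50.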

The target in test [7] is Thyroid hormone receptor beta (Homo sapiens) (UniProt P10828). Nature of the test: qHTS assay for small molecule agonists of thyroid hormone receptor beta signaling (AID 588545).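 Further: 0% = DMSO only and 100% = 10 nM T3.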 The method, boiled down: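 Stimulation of a TR-driven beta-lactamase reporter was quantified in GripTite HEK 293 cells. Compound series ran for 18 hrs; curves were normalized to T3 and DMSO controls and fitted to yield EC50.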
Thyroid hormone receptor beta (Homo sapiens), sequence (P10828 whole entry, looked up): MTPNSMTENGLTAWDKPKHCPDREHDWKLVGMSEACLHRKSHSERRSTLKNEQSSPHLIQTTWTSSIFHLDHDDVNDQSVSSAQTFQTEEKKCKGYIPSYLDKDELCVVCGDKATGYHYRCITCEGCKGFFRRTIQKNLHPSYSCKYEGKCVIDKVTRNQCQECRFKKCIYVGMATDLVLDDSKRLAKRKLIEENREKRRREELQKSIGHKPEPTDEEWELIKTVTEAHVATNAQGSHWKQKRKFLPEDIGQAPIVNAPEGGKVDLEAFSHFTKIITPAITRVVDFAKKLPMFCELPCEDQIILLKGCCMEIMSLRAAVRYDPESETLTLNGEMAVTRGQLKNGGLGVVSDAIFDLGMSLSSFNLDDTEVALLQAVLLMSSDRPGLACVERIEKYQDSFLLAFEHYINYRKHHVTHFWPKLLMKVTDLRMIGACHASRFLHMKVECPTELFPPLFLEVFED

Test [8] in a line: qHTS assay for small molecule antagonists of retinoid X receptor alpha signaling (AID 588546; active means well fitted inhibition curve with a large enough effect in the signal ratio, with a control signal flat, not every such curve was filed as active; the % refers to the signal ratio;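 further: cells stimulated with 9-cis-retinoic acid as agonist; on the % scale 0 is the no-effect control and ±100 the full control effect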). Particulars: HEK293T RXRa-UAS-bla, beta-lactamase ratio, antagonist mode; measured here: W530 green channel, cytotoxicity proxy. The procedure, abridged: (§1)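 Beta-lactamase reporter inhibition, read as CCF4 fluorescence ratio (ex 405, em 460/530 nm) after 2 h at RT. HEK293T UAS-bla cells, 2500/well, were stimulated with 9-cis-RA at 500 or 100 nM final alongside test compound for 18 h at 37 C.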

In test [9] the target is Retinoic acid receptor RXR-alpha (Homo sapiens) (UniProt P19793). The test is described as above. Particulars: HEK293T RXRa-UAS-bla, beta-lactamase ratio, antagonist mode. The method, boiled down: as §1
Retinoic acid receptor RXR-alpha (Homo sapiens), sequence (P19793 whole entry, looked up): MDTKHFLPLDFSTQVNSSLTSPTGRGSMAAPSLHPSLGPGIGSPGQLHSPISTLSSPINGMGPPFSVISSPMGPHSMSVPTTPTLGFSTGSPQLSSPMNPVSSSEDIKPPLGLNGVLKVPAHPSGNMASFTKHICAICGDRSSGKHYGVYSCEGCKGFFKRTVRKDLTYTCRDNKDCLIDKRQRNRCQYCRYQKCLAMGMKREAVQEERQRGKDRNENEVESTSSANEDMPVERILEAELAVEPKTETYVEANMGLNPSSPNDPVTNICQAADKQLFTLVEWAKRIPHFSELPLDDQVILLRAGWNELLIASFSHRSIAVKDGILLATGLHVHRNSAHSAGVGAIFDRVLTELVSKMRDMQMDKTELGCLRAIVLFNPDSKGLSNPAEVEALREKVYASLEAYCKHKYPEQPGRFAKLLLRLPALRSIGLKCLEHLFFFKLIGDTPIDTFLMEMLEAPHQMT
Test [10] deals with Thyroid hormone receptor beta (Homo sapiens) (UniProt P10828). As to the kind of experiment: qHTS assay for small molecule antagonists of thyroid hormone receptor beta signaling (AID 588547; active means well fitted inhibition curve with a large enough effect in the signal ratio, with a control signal flat, not every such curve was filed as active; the % refers to the signal ratio;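 further: cells stimulated with 0.4 nM T3 agonist during compound exposure; series mostly up to about 77 µM; on the % scale 0 is the no-effect control and ±100 the full control effect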). Particulars: TR-UAS-bla HEK293, beta-lactamase ratio, antagonist mode, 18 h. The procedure, abridged:
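Inhibition of T3-driven (0.4nM final) beta-lactamase reporter activity was measured over 0.59 nM to 92 uM compound after 18 h at 37 C. The cells were GripTite HEK293 TR-UAS-bla in charcoal/dextran-stripped serum, with CCF4 ratio read-out and IC50 from Hill fits.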

A short description of test [11]: qHTS assay for small molecule activators of the p53 signaling pathway (AID 651743; active means well fitted activation curve with a large enough effect in the signal ratio, not every such curve was filed as active; the % refers to the signal ratio; further: series mostly up to about 92 µM; % of control where 0% means no effect). Particulars: HCT-116 p53RE-bla, beta-lactamase FRET ratio, 16 h; activation: stronger effect = higher value. The procedure, abridged:
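After 16 hours compound treatment at 37 C, HCT-116 cells stably expressing p53RE-driven beta-lactamase were loaded with LiveBLAzer B/G FRET substrate for 2 hours at room temperature. Fluorescence intensity served as the p53 activation read-out.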

A short description of test [12]: qHTS assay for small molecule activators of the nuclear factor-kappa B (NF-kB) signaling pathway (AID 651749; active means well fitted activation curve with a large enough effect in the signal ratio; the % refers to the signal ratio; further: series mostly up to about 77 µM; % of control where 0% means no effect). Particulars: NF-kB-bla ME-180 cells, beta-lactamase FRET ratio, 16 h; activation: stronger effect = higher value. The procedure, abridged:
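Activation measured after 16 hr compound treatment at 37C, 5% CO2, of 2,000 ME-180 cells/well stably expressing an NF-kB response element–driven beta-lactamase reporter, via FRET-disruption fluorescence.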

A short description of test [13]: qHTS assay for environmental chemicals that activate the Aryl hydrocarbon Receptor (AhR) signaling pathway (AID 651777; active means well fitted curve in the direction sought with a large enough effect; an effect the other way counts as inactive or inconclusive; further: nearly all actives have a fitted effect of over 15% in size; further: potency means the concentration at half of the fitted maximal effect; on activation: % of control where 0% means no effect). As to conditions: 1A2-DRE human hepatoma cells, luciferase, 24 h; activation: stronger effect = higher value. The procedure, abridged: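 Quantitative HTS in stably transfected human liver-derived cells whose luciferase gene sits downstream of the CYP1A2 promoter and dioxin response element. After 24 hr exposure at 37 C, One-Glo luminescence was measured.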

The nature of test [14]: qHTS assay for small molecule agonists of the antioxidant response element (ARE) signaling pathway measured by Nrf2-dependant transcriptional activity (AID 720636; active means well fitted curve in the direction sought with a large enough effect in the repeat runs; an effect the other way counts as inactive or inconclusive; further: % of control where 0% means no effect). The procedure, abridged:
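Quantitative HTS format in HepG2 cells stably expressing an ARE-luciferase reporter; 16 hr compound treatment at 37 C, luciferase signal detected with ONE-Glo.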

Test [15] is described as follows: qHTS assay for small molecule agonists of the antioxidant response element (ARE) signaling pathway measured by Nrf2-dependant transcriptional activity - cell viability counter screen (AID 720653; active means well fitted curve in the direction sought with a large enough effect in the repeat runs; an effect the other way counts as inactive or inconclusive; further: on the % scale 0 is the no-effect control and ±100 the full control effect). As to conditions: ARE-bla HepG2 viability, CellTiter-Glo ATP luminescence, 16 h; max response: stronger effect = lower value. The procedure, abridged:
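Cytotoxicity counter screen: intracellular ATP quantified by CellTiter-Glo luminescence in the same ARE-bla HepG2 plates, after 16 h compound exposure and a 2 h beta-lactamase substrate step.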

The nature of test [16]: qHTS assay for cell viability of HEK293 cells (AID 743288; active means well fitted curve in the direction sought with a large enough effect; an effect the other way counts as inactive or inconclusive; further: on the % scale 0 is the no-effect control and ±100 the full control effect; nearly all actives have a fitted effect of over 50% in size). As to conditions: ATP luminescence (CellTiter-Glo), 18 h; max response: stronger effect = lower value. The procedure, abridged:
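HEK293, 18 h, 37 C, ATP luminescence. Cells at 2,000/well were allowed at least 5 h to settle before dosing; CellTiter-Glo developed 30 min at RT.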

Test [17] can be described thus: qHTS assay for cell viability of the p53RE-bla HCT-116 cell line (AID 743292; active means well fitted curve in the direction sought with a large enough effect; an effect the other way counts as inactive or inconclusive; further: on the % scale 0 is the no-effect control and ±100 the full control effect; nearly all actives have a fitted effect of over 55% in size). The procedure, abridged:
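Viability of compound-treated p53RE-bla HCT-116 cells is taken from ATP-dependent luciferase luminescence. Treatment lasts 16 h at 37 C after a 5 h settling period; detection follows 30 min at room temperature.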

Test [18] concerns the target Nuclear receptor subfamily 1 group I member 2 (Rattus norvegicus) (UniProt Q9R1A7). As to the kind of experiment: qHTS assay for small molecule activators of the rat pregnane X receptor (rPXR) signaling pathway (AID 651751; call rule not given here; further: 0% is about no effect). As to conditions: rPXR reporter cells, luciferase (One-Glo), 24 h.
A short description of test [19]: qHTS assay for small molecule activators of the human pregnane X receptor (PXR) signaling pathway (AID 720659; call rule not given here; further: 0% is about no effect).
Test [20] addresses Bile acid receptor (Homo sapiens) (UniProt Q96RI1). Nature of the test: qHTS assay for small molecule agonists of farnesoid X receptor signaling (AID 588527).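 Further: series mostly up to about 77 µM; 0% = vehicle basal and 100% = reference agonist.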 Particulars: HEK293T FXR-UAS-bla, beta-lactamase ratio, 16 h; activation: stronger effect = higher value. The method, boiled down: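 Agonist-mode beta-lactamase reporter in GeneBLAzer FXR-UAS-bla HEK293T cells, titration up to 92 uM, 16 h exposure at 37 C, CCF4 fluorescence. Response scaled to DMSO (0%) and 100 uM chenodeoxycholic acid (100%), then Hill-fitted for EC50 and efficacy.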

Test [21] is described as follows: qHTS assay for small molecule agonists of the antioxidant response element (ARE) signaling pathway (AID 651741; active means well fitted activation curve with a large enough effect in the signal ratio; the % refers to the signal ratio; further: potency means the concentration at half of the fitted maximal effect). The method, boiled down:
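Beta-lactamase reporter under ARE control in HepG2 cells, 2,000 per well, was induced by 16 h compound treatment at 37 C. Read-out was fluorescence from LiveBLAzer B/G FRET substrate after 2 h at room temperature.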

The target of test [22] is Cytochrome P450 3A4 (Homo sapiens) (UniProt P08684). As to the kind of experiment: qHTS Assay for Activators of Cytochrome P450 3A4 (AID 885; active means well fitted curve in the direction sought with a large enough effect; an effect the other way counts as inactive or inconclusive; further: nearly all actives have a fitted effect of over 65% in size). The method, boiled down: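 Luminescent readout of luciferin formed from 25 uM Luciferin-PPXE (KM level) by 20 nM CYP3A4 in 200 mM KPO4, with 60 min NADPH-driven reaction at room temperature after 10 min compound exposure. Ketoconazole (57 uM) defined 100% inhibition.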
Cytochrome P450 3A4 (Homo sapiens), sequence (P08684 whole entry, looked up): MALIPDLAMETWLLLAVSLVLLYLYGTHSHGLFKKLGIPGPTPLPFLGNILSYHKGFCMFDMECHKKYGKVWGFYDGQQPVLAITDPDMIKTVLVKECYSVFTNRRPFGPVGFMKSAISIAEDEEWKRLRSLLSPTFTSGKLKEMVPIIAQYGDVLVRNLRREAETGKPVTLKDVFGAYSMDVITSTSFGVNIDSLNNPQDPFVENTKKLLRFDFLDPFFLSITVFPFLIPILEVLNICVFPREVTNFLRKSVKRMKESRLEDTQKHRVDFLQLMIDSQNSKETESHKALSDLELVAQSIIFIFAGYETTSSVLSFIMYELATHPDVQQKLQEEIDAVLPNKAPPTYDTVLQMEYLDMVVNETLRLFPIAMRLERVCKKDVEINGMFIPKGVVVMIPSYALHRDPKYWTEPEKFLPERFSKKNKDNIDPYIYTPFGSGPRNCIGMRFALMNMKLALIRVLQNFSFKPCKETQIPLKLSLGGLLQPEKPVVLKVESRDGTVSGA

Test [23] deals with Nuclear receptor ROR-gamma (Homo sapiens) (UniProt P51449). As to the kind of experiment: qHTS assay for small molecule antagonists of the retinoid-related orphan receptor gamma (ROR-gamma) signaling pathway (AID 651802; active means well fitted curve in the direction sought with a large enough effect; an effect the other way counts as inactive or inconclusive;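 further: CHO cells with doxycycline-induced ROR-gamma expression; luciferase reporter luminescence driven by ROR response element; series mostly up to about 92 µM; on the % scale 0 is the no-effect control and ±100 the full control effect; nearly all actives have a fitted effect of over 60% in size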). The method, boiled down: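 Luminescence (One-Glo, 30 min RT) measured 16 h after compound addition and doxycycline induction at 37C. Reporter: RORE-luciferase under TET-inducible ROR-gamma in CHO cells.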
Nuclear receptor ROR-gamma (Homo sapiens), sequence (P51449 whole entry, looked up): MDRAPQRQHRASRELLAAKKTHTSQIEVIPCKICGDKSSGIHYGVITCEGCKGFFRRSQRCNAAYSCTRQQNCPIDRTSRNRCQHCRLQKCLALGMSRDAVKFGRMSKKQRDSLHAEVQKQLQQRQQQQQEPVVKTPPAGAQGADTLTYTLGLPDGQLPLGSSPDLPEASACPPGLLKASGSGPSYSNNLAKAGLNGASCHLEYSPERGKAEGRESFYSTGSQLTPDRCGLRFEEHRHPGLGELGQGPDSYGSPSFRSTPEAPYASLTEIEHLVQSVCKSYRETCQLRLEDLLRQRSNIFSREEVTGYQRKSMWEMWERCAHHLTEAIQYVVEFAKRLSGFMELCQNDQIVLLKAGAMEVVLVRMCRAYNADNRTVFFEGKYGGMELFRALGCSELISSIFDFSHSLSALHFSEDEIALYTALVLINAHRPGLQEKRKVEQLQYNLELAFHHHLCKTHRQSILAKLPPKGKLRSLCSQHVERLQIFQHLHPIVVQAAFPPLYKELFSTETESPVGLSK

This is an account of results in PubChem BioAssay (NCATS).

Several values for one entry are separate records, joined by “and”; a condition that tells them apart may be missing. Equal values may be shown once. Inconclusive results are not listed. Activity calls are given as the source filed them. Unless noted, the call rests on the fitted dose curve.

Bile acid receptor (Homo sapiens), sequence (Q96RI1 whole entry, looked up): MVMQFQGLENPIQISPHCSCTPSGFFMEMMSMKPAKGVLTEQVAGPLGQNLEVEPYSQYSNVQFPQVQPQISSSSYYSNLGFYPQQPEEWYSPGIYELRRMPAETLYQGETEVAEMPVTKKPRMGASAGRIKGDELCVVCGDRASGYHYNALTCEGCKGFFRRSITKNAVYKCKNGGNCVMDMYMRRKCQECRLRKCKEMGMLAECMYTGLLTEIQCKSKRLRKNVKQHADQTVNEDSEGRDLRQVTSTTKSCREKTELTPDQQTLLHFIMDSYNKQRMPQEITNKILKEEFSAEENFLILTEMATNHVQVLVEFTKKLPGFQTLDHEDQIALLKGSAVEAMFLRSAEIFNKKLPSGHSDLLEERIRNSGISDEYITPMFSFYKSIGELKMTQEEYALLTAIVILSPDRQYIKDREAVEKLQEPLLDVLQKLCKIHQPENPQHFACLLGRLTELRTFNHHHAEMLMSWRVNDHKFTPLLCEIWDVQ
Peroxisome proliferator-activated receptor delta (Homo sapiens), sequence (Q03181 whole entry, looked up): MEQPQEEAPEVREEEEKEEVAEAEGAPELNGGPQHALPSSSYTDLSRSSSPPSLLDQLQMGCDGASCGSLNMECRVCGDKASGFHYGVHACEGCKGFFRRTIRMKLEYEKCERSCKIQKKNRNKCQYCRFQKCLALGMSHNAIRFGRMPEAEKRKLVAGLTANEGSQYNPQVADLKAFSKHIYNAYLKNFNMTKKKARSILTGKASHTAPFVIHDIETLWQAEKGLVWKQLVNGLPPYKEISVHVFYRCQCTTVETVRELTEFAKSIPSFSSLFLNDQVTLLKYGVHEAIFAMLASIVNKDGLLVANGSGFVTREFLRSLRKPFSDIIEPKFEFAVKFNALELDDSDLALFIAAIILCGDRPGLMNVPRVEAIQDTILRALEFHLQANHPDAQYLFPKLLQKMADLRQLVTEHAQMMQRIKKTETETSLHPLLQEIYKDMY
Glucocorticoid receptor (Homo sapiens), sequence (P04150 whole entry, looked up): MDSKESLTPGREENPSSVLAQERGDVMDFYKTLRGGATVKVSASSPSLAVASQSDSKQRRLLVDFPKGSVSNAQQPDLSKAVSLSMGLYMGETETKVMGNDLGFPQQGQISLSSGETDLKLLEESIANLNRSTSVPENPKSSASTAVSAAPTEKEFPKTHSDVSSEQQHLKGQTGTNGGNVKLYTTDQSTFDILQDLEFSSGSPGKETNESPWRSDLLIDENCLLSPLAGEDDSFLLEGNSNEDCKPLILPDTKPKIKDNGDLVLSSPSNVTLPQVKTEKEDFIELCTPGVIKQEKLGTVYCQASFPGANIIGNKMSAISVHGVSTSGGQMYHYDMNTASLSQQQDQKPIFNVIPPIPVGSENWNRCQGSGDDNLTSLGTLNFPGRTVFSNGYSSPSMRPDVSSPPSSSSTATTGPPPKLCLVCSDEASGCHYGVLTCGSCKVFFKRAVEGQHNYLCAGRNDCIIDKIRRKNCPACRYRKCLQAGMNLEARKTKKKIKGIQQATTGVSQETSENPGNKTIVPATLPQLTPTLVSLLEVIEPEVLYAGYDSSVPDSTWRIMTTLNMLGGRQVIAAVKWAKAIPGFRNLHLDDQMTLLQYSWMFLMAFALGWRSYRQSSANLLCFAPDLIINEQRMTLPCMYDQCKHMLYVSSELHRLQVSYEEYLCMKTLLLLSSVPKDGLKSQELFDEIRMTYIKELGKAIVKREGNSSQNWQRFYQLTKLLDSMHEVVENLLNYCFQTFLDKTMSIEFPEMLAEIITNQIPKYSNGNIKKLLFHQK
Peroxisome proliferator-activated receptor gamma (Homo sapiens), sequence (P37231 whole entry, looked up): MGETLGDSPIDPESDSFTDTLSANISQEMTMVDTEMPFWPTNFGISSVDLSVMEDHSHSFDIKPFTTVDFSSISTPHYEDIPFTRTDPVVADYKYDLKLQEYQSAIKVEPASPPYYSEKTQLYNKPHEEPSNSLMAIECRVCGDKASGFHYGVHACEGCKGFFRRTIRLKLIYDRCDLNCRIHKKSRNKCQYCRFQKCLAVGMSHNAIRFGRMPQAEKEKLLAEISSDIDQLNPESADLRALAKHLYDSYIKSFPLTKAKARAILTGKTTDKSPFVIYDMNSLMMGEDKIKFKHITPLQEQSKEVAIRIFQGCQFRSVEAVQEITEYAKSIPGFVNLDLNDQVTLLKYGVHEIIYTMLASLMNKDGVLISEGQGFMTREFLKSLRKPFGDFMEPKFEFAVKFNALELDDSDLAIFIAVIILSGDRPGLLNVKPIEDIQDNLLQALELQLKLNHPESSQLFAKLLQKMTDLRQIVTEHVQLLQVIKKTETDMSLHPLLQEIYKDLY
Vitamin D3 receptor (Homo sapiens), sequence (P11473 whole entry, looked up): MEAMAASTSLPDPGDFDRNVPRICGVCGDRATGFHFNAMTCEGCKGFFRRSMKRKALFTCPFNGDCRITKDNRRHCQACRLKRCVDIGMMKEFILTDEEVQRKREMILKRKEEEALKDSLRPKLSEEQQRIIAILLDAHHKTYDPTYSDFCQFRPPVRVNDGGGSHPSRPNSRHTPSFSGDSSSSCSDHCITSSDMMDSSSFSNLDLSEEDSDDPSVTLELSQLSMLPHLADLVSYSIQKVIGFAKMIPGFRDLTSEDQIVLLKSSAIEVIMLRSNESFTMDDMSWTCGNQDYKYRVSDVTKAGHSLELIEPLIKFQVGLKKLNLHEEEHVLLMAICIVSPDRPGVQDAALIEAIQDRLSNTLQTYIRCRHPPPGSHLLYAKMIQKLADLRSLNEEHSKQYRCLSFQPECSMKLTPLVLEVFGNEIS

Consider `CCOP(=S)(OCC)OC(Cl)C(Cl)(Cl)Cl` (stereo not drawn), for which the activation was 11.6% (inactive) in test [1], -0.781% (inactive) in test [11], 0.0553% (inactive) in [12] and 0.044% (inactive) in [13]. The Potency entry in test [2], in [4], in test [5], in [7], in [14] and in [17] was “inactive” throughout. Further, the outcome in [3], in test [6] and in test [19] was inactive. The max response is -12.5% in test [8]; -15% (inactive) in [9]; -3.95% (inactive) in test [15]; -12.8% (inactive) in test [16]; 0.487% (inactive) in test [18]. The activity change % (negative = inhibition) in test [10] is 7.52% (inactive).

Regarding `c1ccc2c(c1)ccc1c3ccccc3ccc21`, the activation in test [20] is -1.28% (inactive). Moreover, the result in [3] was inactive. Further, the Potency in [21] is 4.33 µM (active); in [13] it was 11.2 µM (active).

For the molecule `CCCCC(CC)COC(=O)CCCCC(=O)OCC(CC)CCCC` (stereo not drawn), the Potency result in [22] and in test [23] was “inactive” throughout. Besides, in test [20], the activation was -0.368% (inactive) and -0.458% (inactive). Further, in test [3], the molecule was called inactive. Also, the activity change % (negative = inhibition) in test [10] is 4.91% (inactive).
